In PubChem BioAssay AID504832 (National Center for Advancing Translational Sciences (NCATS), 2011):
The whole screen tested about 310,000 compounds, of which about 18,000 (5.8%) were called active. Roughly 22% stayed inconclusive and do not appear here. The sample holds actives, similar compounds and a random draw of the others, so the mix is not that of the screen. A number with no mark means an inactive call. Calls come from the whole dose curve; as a rule, active = well fitted inhibition curve with a large enough effect; inconclusive = small, poorly fitted or top-dose-only effect, or another doubt; inactive = no such curve, though single readings can be large or run the other way.

Test: Primary qHTS for delayed death inhibitors of the malarial parasite plastid, 48 hour incubation
Conditions: P. falciparum luciferase growth in erythrocytes; series mostly up to 28.7 µM; activity change, negative = inhibition: at the top concentration
Summary of the method: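 Luminescence readout; reporter = integrated firefly luciferase in P. falciparum. RBC culture at 2% hematocrit, 0.1% parasitemia final, 37 C/5% CO2; decreased signal taken as growth inhibition.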
% is set by controls: 0 for no effect and ±100 for the full control effect; potency is the fitted concentration of half-maximal effect.

Row | SMILES | activity change, negative = inhibition | Potency
1 | O=C(N/N=C/c1cccnc1)c1ccc(NC(=O)c2ccc(F)cc2)cc1 | -9.95% | –
2 | O=C1C=C(c2cc(C(F)(F)F)cc(C(F)(F)F)c2)C[C@@H](c2ccc3c(c2)OCO3)C1 | – | 8.28 µM (active)
3 | CCc1nn(CC(=O)N2CCN(CC)CC2)c(=O)c2cccn12 | 34.5% | –
4 | C[C@H](C(=O)CC(=O)OC(C)(C)C)[C@H](O)c1ccc(C(F)(F)F)cc1 | 48.5% | –
5 | NC(N)=N/N=C/c1ccc(OCc2ccc(Cl)cc2Cl)cc1 | – | 9.28 µM (active)
6 | CCC(C)c1ccc(NC(=S)N2CCCC2)cc1 (stereo unspecified) | 53.4% | –
7 | Cc1cc(NC(=O)c2cc(-c3cccs3)on2)nn1Cc1ccc(Cl)cc1 | – | 10.4 µM (active)
8 | COc1ccc(Cn2c(=O)sc3ccccc32)cc1OC | 3.75% | –
9 | CCOc1ccc2[nH]c(=O)c(CN(Cc3nnnn3CCc3ccccc3)CC3CCCO3)cc2c1 (stereo unspecified) | – | 13.1 µM (active)
10 | NC(=O)C1CC(=O)N(c2ccc(OCC(=O)NCc3ccccc3)cc2)C1 (stereo unspecified) | 5.28% | –
11 | N=c1oc2ccccc2cc1C(=O)N/N=C/c1ccccc1 | 23.4% | –
12 | CCOC(=O)C1=C(C)NC(C)=C(C(=O)OCC)C1c1ccccn1 | -9.2% | –
13 | N=c1n(CCc2ccccc2)c2ccccc2n1Cc1ccccc1F | – | 9.28 µM (active)
14 | COc1cc([N+](=O)[O-])ccc1NC(=O)CN1CCCC1 | 22.4% | –
15 | Cc1ccc(C(=O)N/C(=C\c2cn(S(=O)(=O)N(C)C)c3ccccc23)C(=O)N2CCCC2)cc1 | – | 10.4 µM (active)
16 | CCCCOC(=O)Nc1nnc(CC(=O)NCc2ccccc2)s1 | 1.81% | –
17 | COc1ccc(N(Cc2cc3ccc(C)cc3[nH]c2=O)S(=O)(=O)c2ccccc2)cc1 | -23% | –
18 | COc1ccc(/C=C/C(=O)NC(=S)N2CCCC(C(N)=O)C2)cc1 (stereo unspecified) | -18.6% | –
19 | CCCC(C(=O)OCCN(CC)CC)(c1ccccc1)c1ccccc1 | – | 6.01 µM (active)
20 | CC(=O)c1cccc(NC(=S)N2CCN(S(C)(=O)=O)CC2)c1 | -7.77% | –
21 | CC(=O)Nc1ccc(S(=O)(=O)Nc2cc(C)cn(Cc3ccc(C)cc3)c2=O)cc1 | 8.83% | –
22 | CCOC(=O)C1=C(C)N=C2c3ccccc3C(=O)C2C1c1ccc(Br)cc1 (stereo unspecified) | – | 9.28 µM (active)
23 | COC(=O)c1ccc(NC(=O)c2cc(Cl)ccc2OC)cc1 | -5.41% [at 5.75 µM] | –
24 | CC(Sc1ncnc2c1cnn2-c1ccccc1)C(=O)Nc1ccc(N2CCOCC2)cc1 (stereo unspecified) | 30.4% | –
25 | CCOC(=O)N/N=C/c1cccnc1 | 8.05% | –
26 | Cc1ccnc(NC(=O)CCNS(=O)(=O)c2ccc(C)c(C)c2)c1 | 277% | –

Row | SMILES | activity change, negative = inhibition | Potency
27 | CC(CC(=O)O)C(=O)c1ccc(Cl)c([N+](=O)[O-])c1 (stereo unspecified) | -8.93% | –
28 | COc1cccc(CNS(=O)(=O)c2ccc3c(c2)CC(C)N3C(=O)C2CCC2)c1 (stereo unspecified) | -10.2% | –
29 | NNC(=O)c1nnn(-c2nonc2N)c1CN1CCCC1 | -0.213% | –
30 | O=C(NCc1ccco1)/C(=C\c1cccc([N+](=O)[O-])c1)NC(=O)c1ccco1 | 9.51% | –
31 | CC(=O)Oc1cccc(N2C(=O)C3CC=C(Cl)CC3C2=O)c1 (stereo unspecified) | – | 11.7 µM (active)
32 | O=C(O)c1c(NC(=O)N2CCCC2)sc2c1CCCC2 | 0.211% [at 0.00184 µM] | –
33 | COC(=O)c1ccc(OCC(O)CN(CCO)CC(O)Cn2ccc3ccccc32)cc1 (stereo unspecified) | -28% | –
34 | CCC(=O)N(Cc1cc2cc(OC)ccc2[nH]c1=O)c1ccccc1C | 11.8% | –
35 | CCCn1cc(S(=O)(=O)c2ccc(C)cc2)c(=O)c2cc(OCC)ccc21 | -6.8% | –
36 | CCN(CC)C(=O)Oc1ccc(Br)cc1C(=O)Nc1ccc(F)c(Cl)c1 | – | 9.28 µM (active)
37 | O=C(/C=C/c1ccc(Cl)c([N+](=O)[O-])c1)c1cccnc1 | 3.69% | –
38 | CCOc1ccc(C(CC(=O)O)NC(=O)Cc2ccccc2)cc1OC (stereo unspecified) | 15.7% | –
39 | CCOc1ccc(OCC)c(NC(=O)CCS(=O)(=O)c2ccc(C)cc2)c1 | -25.3% | –
40 | Cc1ccc(-c2nc(CS(=O)(=O)CC(=O)NCc3ccc4c(c3)OCO4)c(C)o2)cc1 | 2.89% | –
41 | Cc1cccc(NS(=O)(=O)c2cc(Cl)ccc2Cl)n1 | -4.36% | –
42 | CC1=CCC2C(=O)N(c3cccc(C(=O)NC(C)c4ccccc4)c3)C(=O)C2C1 (stereo unspecified) | 6.23% | –
43 | CN(CC(=O)O)S(=O)(=O)c1ccc2oc3ccccc3c2c1 | 1.99% | –
44 | COc1ccccc1CNS(=O)(=O)c1ccc2c(c1)NC(=O)CS2 | 28.6% | –
45 | Cc1ccnc(NS(=O)(=O)c2ccc(NC(=O)c3oc4ccccc4c3C)cc2)n1 | 5.56% | –
46 | Cc1cccc(C)c1NC(=O)CNC(=O)c1ccc2c(c1)OCCO2 | -8.84% | –
47 | Cn1c(N2CCOCC2)c(C=O)c2ccccc21 | 37.2% [at 0.00184 µM] | –
48 | CCN(C(=O)c1cc([N+](=O)[O-])ccc1NCc1cccnc1)c1ccccc1 | -8.89% | –
49 | COc1cccc(S(=O)(=O)NCc2ccc(C(=O)NCc3ccccn3)cc2)c1 | -29.8% | –
50 | C=CCn1c(SCC(=O)NCC2CCCO2)nc2sc(C)c(C)c2c1=O (stereo unspecified) | 11.5% | –
51 | CCNC(=O)c1cccc(NC(=O)C2CC(=O)N(CCc3ccccc3)C2)c1 (stereo unspecified) | 18.1% | –
